From PubChem BioAssay AID651939 (The Scripps Research Institute Molecular Screening Center, 2012)
The list shows a part of the results. Unmarked numbers belong to inactive results. Active and inactive are the calls of the source. Rule as the data show it: active = IC50 below about 9 µM; inactive = the rest.

experiment: binders of control antibody PG126, dose response, counter-screen for PG9 antibody binder project, biochemical, TR-FRET, distinct HIV envelope site (AID 651939); settings: TR-FRET binding to antibody PG126, counterscreen

**Q.** With `O=C(Oc1ccccc1)Oc1ccc2c(c1)oc(=O)c1ccccc12` as the compound, how does the IC50 read?
**A.** The IC50 was 4.13 µM (active).

**Q.** For `O=C(Nc1nnc(-c2ccccc2F)s1)c1ccccc1F`, which IC50 is on record?
**A.** Its IC50 is 17.9 µM.

**Q.** For `CC1(C)Cc2ccccc2-c2[nH]c(=S)[nH]c(=O)c21`, which IC50 is on record?
**A.** The IC50 was 66.1 µM.

**Q.** For `S=c1[nH]c2ccccc2c2ccccc12`, which IC50 is on record?
**A.** Its IC50 is 60.4 µM.

**Q.** With `COC(=O)C1=C(C)N(Cc2ccccc2C(F)(F)F)C(=NCc2ccc(OC)cc2)NC1c1cccc(C(F)(F)F)c1` (configuration not stated) as the compound, how does the IC50 read?
**A.** Its IC50 is > 67 µM.

**Q.** Which IC50 does the source give for `COc1ccc(-c2c(C)nn3c(N4CCC(C(=O)N5CCCCC5)CC4)cc(C)nc23)cc1OC` here?
**A.** The IC50 was > 67 µM.

**Q.** With `Cc1cccc(Nc2nc3c(S(=O)(=O)c4ccccc4)nnn3c3ccccc23)c1C` as the compound, how does the IC50 read?
**A.** Its IC50 is 3.75 µM (active).
